This is an account of results in PubChem BioAssay (NCI).

Molecules are shown by their SMILES. The panel holds about 83,000 compounds, 20% with a hit somewhere; the sample as a whole holds those more often.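 The endpoint reported here, percent growth, reads 100 for growth as untreated, 0 for no net growth and -100 for all cells dead.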 Unmarked numbers belong to inactive results. Active and inactive are the calls of the source. The calls were made as follows: active = growth percent below 10; inactive = the rest.

What all share (assay): NCI-60 one-dose screen, 48 h (100 = growth as untreated, 0 = no growth, -100 = all killed)
What all share (settings): 10 µM unless noted

Test [1] has as its system HCT-15 colon.
The test system of test [2] is HT29 colon.
Test [3] relates to SNB-75 CNS.
For test [4], the system named is SNB-19 CNS.
Test [5] deals with U251 CNS.
Test [6] concerns PC-3 prostate.
In test [7] the test system is SK-MEL-5 melanoma.
Test [8] deals with LOX IMVI melanoma.
The test system of test [9] is UACC-62 melanoma.
For test [10], the system named is SK-MEL-28 melanoma.

In the case of `COc1cccc(-c2nn(-c3ccccc3)cc2-c2ccnc(NCCCNS(=O)(=O)c3cccc(F)c3)c2)c1`, the growth is 21.9% in test [1]; 15.1% in test [2]; 55.4% in test [3]; 42.8% in [4]; 27.5% in test [5]; 11.9% in test [6]. The results for the growth in [7] and in [8] were -45.6% (active) and 27.5%, respectively.

In the case of `COc1cccc(-c2nn(-c3ccccc3)cc2-c2ccnc(NCCCO)c2)c1`, the growth in test [1] was 26.3%; in test [2], 7.65% (active); in [3] it was 23.4%; in test [4], 36.3%; in test [5], 21%; in test [6], 46.4%. Moreover, the growth in test [7] is 29.8%; in test [8], 33.6%.

In the case of `Nc1c(C(=O)Nc2cccc3ccccc23)sc2nc3c(cc12)CCCC3`, the growth was 26.8% in [1]; 2.73% (active) in test [2]; 37.9% in test [3]; 39.2% in test [4]; 25.4% in [5]; 39.9% in test [6]. Also, the growth in test [7] is 28.2%; in test [8] it was 38.6%.

`Cc1cccc2c1NC(=O)[C@@]21[C@H](C(=O)c2ccccc2)[C@]2(C(=O)Nc3ccccc32)[C@H]2CCCN21`: the growth in test [1] is 9.8% [100 µM] (active); in test [2] it was 3.18% [100 µM] (active); in test [3], -25.4% [100 µM] (active); in test [4] it was -5.94% [100 µM] (active); in [5], 1.7% [100 µM] (active); in [6], 21.7% [100 µM]. For the same compound, the growth in test [7] is 31% [100 µM]; in test [9] it was 22.5% [100 µM]; in [10], 46.4% [100 µM].

As to `O=S(=O)(NCCCNc1cc(-c2cn(-c3ccccc3)nc2-c2cccc(O)c2)ccn1)c1ccc(F)cc1`, the growth is 6.54% (active) in test [1]; 0.761% (active) in test [2]; 46.3% in test [3]; 57.4% in test [4]; 31.3% in test [5]; 23% in [6]. Also, the growth was 31.4% in test [7] and 18.9% in test [8].

As to `C=C1C(=O)O[C@H]2[C@H]1CC/C(Cn1cc(-c3ccc(F)cc3)nn1)=C\CC[C@@]1(C)O[C@@H]21`, the growth in test [1] was -78.8% (active); in test [2], -84.8% (active); in test [3], 85.5%; in test [4], 66.8%; in test [5], 20.7%; in test [6] it was 28.5%. In addition, the growth was 36.3% in test [7] and -89.3% (active) in test [8].

For `O=S(=O)(NCCNc1cc(-c2cn(-c3ccccc3)nc2-c2cccc(O)c2)ccn1)c1ccc(Br)cc1`, the growth in test [1] is 5.6% (active); in test [2] it was 4.7% (active); in [3], 43.7%; in test [4], 41.3%; in test [5], 22.5%; in [6], 15.6%. The growth in test [7] is 11.5%; in [8], 20%.

As to `COc1cccc(-c2nn(-c3ccccc3)cc2-c2ccnc(NCCNS(=O)(=O)c3ccc(Cl)cc3)c2)c1`, the growth in [1] was 24.1%; in test [2] it was 11.6%; in test [3], 66.2%; in test [4], 46%; in test [5] it was 31.2%; in [6], 10.6%. The values for the growth in test [7] and in [8] were -13.7% (active) and 24.5%, respectively.

In the case of `COC(=O)[C@]12CC[C@@H](C)[C@H](C)[C@@H]1C1=CC(=O)[C@@H]3[C@@]4(C)C[C@@H](O)[C@H](O)[C@@]5(C)COC(=C45)C[C@@]3(C)[C@]1(C)CC2`, the growth in test [1] was 26.5%; in test [2] it was 27.4%; in test [3], 32.8%; in [4], 60.8%; in test [5], 39.5%; in test [6] it was 49.2%. For the same compound, the growth was 41.3% in [7] and 57% in test [8].

As to `COc1ccccc1CNc1nc(N)nc2[nH]c3ccc(O)cc3c12`, the growth is 41% in test [1]; 18.9% in test [2]; 35.8% in test [3]; 59% in test [4]; 37.4% in [5]; 65.5% in test [6]. For the same compound, the growth in [7] was 38.3%; in test [8], 43.2%.

With `COc1cc(-c2cc3cc(O)ccc3oc2=O)cc(OC)c1OC`, the growth is 91.4% in test [1]; 103% in test [2]; 65.3% in test [3]; 95.5% in test [4]; 99.3% in [5]; 85.3% in [6]. Also, the growth was 93.6% in test [7] and 103% in [8].

In the case of `COc1cccc(-c2nn(-c3ccccc3)cc2-c2ccnc(NCCCNS(=O)(=O)c3ccccc3)c2)c1`, the growth in test [1] is 26.5%; in [2] it was 19%; in [3], 62.1%; in test [4], 47.9%; in test [5], 34%; in test [6], 15.7%. Moreover, the growth is 11.3% in test [7] and 33.1% in [8].

Consider `COc1cccc(-c2nn(-c3ccccc3)cc2-c2ccnc(NCCNS(=O)(=O)c3ccccc3)c2)c1`, for which the growth is 20.3% in test [1]; 16.9% in test [2]; 67.7% in test [3]; 42.6% in test [4]; 34.8% in test [5]; 17.5% in [6]. Moreover, the growth in test [7] is 17.1%; in test [8], 41%.

Turning to `O=S(=O)(NCCNc1cc(-c2cn(-c3ccccc3)nc2-c2cccc(O)c2)ccn1)c1ccccc1`, the growth in [1] is 17.9%; in test [2], 24.1%; in test [3], 78.4%; in [4], 72.4%; in [5], 43.3%; in [6], 30.1%. The growth in test [7] is 34%; in test [8], 54.7%.

For the compound `N#CCCCCCn1c2ccccc2c2c3c(c4c5ccccc5n(CCCCCC#N)c4c21)C(=O)N(O)C3=O`, the growth is 97.3% in test [1]; 68% in [2]; 100% in test [3]; 66.7% in test [4]; 83.8% in [5]; 68.5% in test [6]. For the same compound, the growth in test [7] was 74.2%; in [8] it was 24%.
